Records with an inconclusive call do not appear. Calls of active or inactive are those of the source. The calls were made as follows, unless noted: active = hit-call score of the fitted dose curve at least 0.9, where 1 is the maximum; inactive = score below 0.9.
Columns and labels:
[1] = biological target: human Thyroid Receptor alpha (THRa1), THRA (gene 7067) (UniProt P10827); test: ATG_THRa1_TRANS: Attagene TRANS-FACTORIAL HepG2 Assay for human Thyroid Receptor alpha (THRa1) (AID 2283014; active = hit-call score of the fitted dose curve at least 0.9, where 1 is the maximum)
In short: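 Transient HepG2 transfection, NR-Gal4 chimera driving GAL4-UAS reporters; 24 h compound exposure; total RNA, oligo(dT) RT, PCR, fluorescent primer extension, capillary electrophoresis. Upward direction vs DMSO control.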

[2] = read-out: E-selectin (Homo sapiens) (UniProt P16581); test: BSK_3C_Eselectin: BioMAP Diversity Plus: 3C Assay for Eselectin Biomarker Activity (AID 2283015); conditions: primary human endothelial cells (HUVEC); actives raise or lower the signal;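 also: cell surface E-selectin protein quantified by ELISA 24 h after dosing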
In short: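 HUVEC, 3C stimulation; compound exposure 24 h; E-selectin by ELISA; gain- or loss-of-signal fitted bidirectionally vs DMSO baseline.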

[3] = read-out: Interleukin-1 alpha (IL1a), IL1A (gene 3552); test: BSK_BE3C_IL1a: BioMAP Diversity Plus: BE3C Assay for Interleukin-1 alpha (IL1a) Biomarker Activity (AID 2283016); conditions: primary human bronchial epithelial cells; actives raise or lower the signal
In short: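 Human primary bronchial epithelial cells (BE3C system) were dosed with compound and IL-1a measured by ELISA 24 h later. Activity was fitted bidirectionally against DMSO baseline; cytotoxicity was tracked in parallel cultures by SRB total-protein staining.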

[4] = read-out: Monocyte Chemoattractant Protein-1 (MCP1), CCL2 (gene 6347); test: BSK_3C_MCP1: BioMAP Diversity Plus: 3C Assay for Monocyte Chemoattractant Protein-1 (MCP1) Biomarker Activity (AID 2283017); conditions: primary human endothelial cells (HUVEC); actives raise or lower the signal
In short: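 HUVEC, 3C system; 24 h chemical exposure; MCP-1 by ELISA; bidirectional curve fit vs DMSO baseline.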

[5] = read-out: Monocyte Chemoattractant Protein-1 (MCP1), CCL2 (gene 6347); test: BSK_4H_MCP1: BioMAP Diversity Plus: 4H Assay for Monocyte Chemoattractant Protein-1 (MCP1) Biomarker Activity (AID 2283018); conditions: primary human endothelial cells (HUVEC); actives raise or lower the signal
In short: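 Human umbilical vein endothelial cells (4H system) dosed with chemical; MCP-1 measured by ELISA 24 h after dosing. Bidirectional curve fitting against DMSO negative control as baseline; parallel SRB total-protein staining tracks overt cytotoxicity.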

[6] = read-out: Human Leukocyte Antigen - DR isotype (HLADR), HLA-DRA (gene 3122); test: BSK_3C_HLADR: BioMAP Diversity Plus: 3C Assay for Human Leukocyte Antigen - DR isotype (HLADR) Biomarker Activity (AID 2283019); conditions: primary human endothelial cells (HUVEC); actives raise or lower the signal;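 also: ELISA of cell-surface HLA-DR on HUVEC 24 h after dosing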
In short: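 HUVEC, 3C stimulation, 24 h post-dose; HLA-DR by ELISA; bidirectional curve fit vs DMSO baseline; gain or loss of signal scored.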

[7] = read-out: Interleukin-8 (IL8), CXCL8 (gene 3576); test: BSK_3C_IL8: BioMAP Diversity Plus: 3C Assay for Interleukin-8 (IL8) Biomarker Activity (AID 2283020); conditions: primary human endothelial cells (HUVEC); actives raise or lower the signal
In short: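 Primary human umbilical vein endothelial cells (3C system) were exposed to test chemical for 24 h, then IL-8 was quantified by ELISA. Responses were fitted bidirectionally against DMSO vehicle as baseline.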

[8] = read-out: Monokine induced gamma interferon (MIG), CXCL9 (gene 4283); test: BSK_3C_MIG: BioMAP Diversity Plus: 3C Assay for Monokine induced gamma interferon (MIG) Biomarker Activity (AID 2283021); conditions: primary human endothelial cells (HUVEC); actives raise or lower the signal
In short: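 Primary human umbilical vein endothelial cells in the 3C system were exposed to chemical for 24 h, after which MIG was quantified by ELISA. Activity was fitted bidirectionally against DMSO as negative control and baseline.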

[9] = BSK_3C_SRB: Viability Assessment in the BioMAP Diversity Plus: 3C Assay (AID 2283023); conditions: primary human endothelial cells (HUVEC);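 also: cells read 24 h after compound dosing; fitted both ways against DMSO so a hit may be signal rise or drop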
In short: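 HUVEC, 24 h post-dose; 10% TCA fix, 0.1% SRB stain, A560 nm. Bidirectional curve fit vs DMSO negative control.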

[10] = read-out: Matrix Metallopeptidase 1 (MMP1), MMP1 (gene 4312); test: BSK_BE3C_MMP1: BioMAP Diversity Plus: BE3C Assay for Matrix Metallopeptidase 1 (MMP1) Biomarker Activity (AID 2283024); conditions: primary human bronchial epithelial cells; actives raise or lower the signal
In short: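 Primary human bronchial epithelial cells were dosed with test chemicals, and MMP1 levels were measured by ELISA 24 h later. Data were fitted bidirectionally against DMSO as the negative control and activity baseline.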

[11] = BSK_3C_Vis: BioMAP Diversity Plus: 3C Assay for Morphology Visualization (AID 2283025); conditions: primary human endothelial cells (HUVEC);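 also: fitted both ways so gain or loss versus DMSO counts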
In short: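 Human umbilical vein endothelial cells in the 3C system were imaged by light microscopy 24 h after chemical dosing to record cell morphology. Activity was fitted bidirectionally against DMSO as negative control and baseline; the endpoint serves as a background control.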

[12] = read-out: Pselectin, SELP (gene 6403); test: BSK_4H_Pselectin: BioMAP Diversity Plus: 4H Assay for Pselectin Biomarker Activity (AID 2283026); conditions: primary human endothelial cells (HUVEC); actives raise or lower the signal
In short: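 Primary human umbilical vein endothelial cells were exposed to test chemical for 24 h, then cell-surface P-selectin was quantified by ELISA. Activity was fitted bidirectionally against DMSO as negative control and baseline.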

[13] = BSK_4H_SRB: Viability Assessment in the BioMAP Diversity Plus: 4H Assay (AID 2283027); conditions: primary human endothelial cells (HUVEC);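 also: cells exposed to compound for 24 h before staining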
In short: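 Human umbilical vein endothelial cells were dosed with chemical and, after 24 h, fixed with 10% TCA, stained with 0.1% sulforhodamine B, and read at 560 nm to give total protein as a cytotoxicity measure. Bidirectional fitting relative to DMSO control.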

[14] = BSK_BE3C_SRB: Viability Assessment in the BioMAP Diversity Plus: BE3C Assay (AID 2283028); conditions: primary human bronchial epithelial cells;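 as to AC50: fitted both ways so AC50 may mark signal gain or loss versus DMSO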
In short: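 Primary human bronchial epithelium; chemical dosing, 24 h; 10% TCA fix, 0.1% SRB stain, A560; bidirectional fit vs DMSO baseline.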

[15] = read-out: Thrombomodulin, THBD (gene 7056); test: BSK_3C_Thrombomodulin: BioMAP Diversity Plus: 3C Assay for Thrombomodulin Biomarker Activity (AID 2283029); conditions: primary human endothelial cells (HUVEC); actives raise or lower the signal
In short: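 Primary human umbilical vein endothelial cells (3C system) were exposed to chemical for 24 h, then thrombomodulin levels were measured by ELISA. Activity was fitted bidirectionally against the DMSO negative control as baseline.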

[16] = read-out: Urokinase-type plasminogen activator receptor (uPAR), PLAUR (gene 5329); test: BSK_4H_uPAR: BioMAP Diversity Plus: 4H Assay for Urokinase-type plasminogen activator receptor (uPAR) Biomarker Activity (AID 2283030); conditions: primary human endothelial cells (HUVEC); actives raise or lower the signal
In short: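 HUVEC, 24 h post-dose; uPAR by ELISA; bidirectional fit vs DMSO baseline.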

[17] = read-out: Vascular endothelial growth factor receptor 2 (Homo sapiens) (UniProt P35968); test: BSK_4H_VEGFRII: BioMAP Diversity Plus: 4H Assay for Vascular endothelial growth factor receptor 2 (VEGFR2) Biomarker Activity (AID 2283031); conditions: primary human endothelial cells (HUVEC); actives raise or lower the signal
In short: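 HUVEC (human primary), 4H system; 24 h post-dose; VEGFRII by ELISA; bidirectional curve fit vs DMSO baseline; gain or loss of signal scored.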

[18] = read-out: Human Leukocyte Antigen - DR isotype (HLADR), HLA-DRA (gene 3122); test: BSK_BE3C_HLADR: BioMAP Diversity Plus: BE3C Assay for Human Leukocyte Antigen - DR isotype (HLADR) Biomarker Activity (AID 2283032); conditions: primary human bronchial epithelial cells; actives raise or lower the signal
In short: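 Human primary bronchial epithelial cells in the BE3C system were exposed to chemicals for 24 h, after which HLA-DR levels were quantified by ELISA. Activity was fitted bidirectionally, gain or loss of signal, against DMSO as negative control and baseline.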

[19] = biological target: human Vitamin D Receptor (VDR), VDR (gene 7421) (UniProt P11473); test: ATG_VDR_TRANS: Attagene TRANS-FACTORIAL HepG2 Assay for human Vitamin D Receptor (VDR) (AID 2283022; active = hit-call score of the fitted dose curve at least 0.9, where 1 is the maximum)
In short: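 RT-PCR/capillary electrophoresis read-out of reporter mRNA induction in transiently transfected HepG2; 24 h dosing; chimeric NR-Gal4 (TRANS format); gain-of-signal fit against DMSO baseline.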

[20] = biological target: human Retinoid X Receptor beta (RXRb), RXRB (gene 6257) (UniProt P28702); test: ATG_RXRb_TRANS: Attagene TRANS-FACTORIAL HepG2 Assay for human Retinoid X Receptor beta (RXRb) (AID 2283013; active = hit-call score of the fitted dose curve at least 0.9, where 1 is the maximum)
In short: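 HepG2 cells transiently transfected with multiplexed reporter units driven by GAL4-UAS and exogenous chimeric NR-Gal4 proteins; treated 24 h. Reporter mRNA measured by RT-PCR, 6-FAM labelling and capillary electrophoresis; gain-of-signal fitted versus DMSO baseline.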

Measured: AC50

Chain of human Retinoid X Receptor beta (RXRb), RXRB (gene 6257) (P28702 whole entry, looked up, the tested form may be a part): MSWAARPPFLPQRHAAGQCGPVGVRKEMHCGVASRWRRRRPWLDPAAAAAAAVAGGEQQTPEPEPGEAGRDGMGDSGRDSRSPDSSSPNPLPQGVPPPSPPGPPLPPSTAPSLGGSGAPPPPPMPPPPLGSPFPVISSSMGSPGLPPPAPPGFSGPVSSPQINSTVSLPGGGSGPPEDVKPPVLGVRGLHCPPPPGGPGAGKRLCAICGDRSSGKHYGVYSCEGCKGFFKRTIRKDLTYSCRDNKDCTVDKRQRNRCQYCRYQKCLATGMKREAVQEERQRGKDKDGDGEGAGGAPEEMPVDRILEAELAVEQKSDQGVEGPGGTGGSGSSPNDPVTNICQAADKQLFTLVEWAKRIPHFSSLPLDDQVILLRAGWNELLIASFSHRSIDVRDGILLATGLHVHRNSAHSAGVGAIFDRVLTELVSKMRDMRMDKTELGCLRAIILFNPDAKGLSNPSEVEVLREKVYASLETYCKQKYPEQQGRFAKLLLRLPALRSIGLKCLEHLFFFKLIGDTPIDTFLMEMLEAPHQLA
Chain of E-selectin (Homo sapiens) (P16581 whole entry, looked up): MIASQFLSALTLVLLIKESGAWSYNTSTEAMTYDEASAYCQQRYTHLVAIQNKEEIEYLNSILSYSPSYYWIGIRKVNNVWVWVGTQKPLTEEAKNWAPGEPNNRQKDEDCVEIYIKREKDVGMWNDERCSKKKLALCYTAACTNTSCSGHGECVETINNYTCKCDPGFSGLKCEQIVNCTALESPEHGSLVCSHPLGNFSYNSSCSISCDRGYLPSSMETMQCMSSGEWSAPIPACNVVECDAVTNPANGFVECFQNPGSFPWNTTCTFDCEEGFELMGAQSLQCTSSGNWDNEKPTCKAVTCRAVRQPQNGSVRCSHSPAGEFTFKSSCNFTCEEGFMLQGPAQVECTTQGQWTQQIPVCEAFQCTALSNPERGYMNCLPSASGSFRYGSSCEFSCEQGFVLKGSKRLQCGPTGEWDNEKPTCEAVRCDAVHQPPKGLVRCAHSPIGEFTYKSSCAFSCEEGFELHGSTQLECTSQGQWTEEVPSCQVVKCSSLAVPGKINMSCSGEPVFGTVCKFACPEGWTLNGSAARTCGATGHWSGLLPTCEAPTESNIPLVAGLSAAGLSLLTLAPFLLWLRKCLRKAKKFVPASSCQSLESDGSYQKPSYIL
Chain of human Thyroid Receptor alpha (THRa1), THRA (gene 7067) (P10827 whole entry, looked up, the tested form may be a part): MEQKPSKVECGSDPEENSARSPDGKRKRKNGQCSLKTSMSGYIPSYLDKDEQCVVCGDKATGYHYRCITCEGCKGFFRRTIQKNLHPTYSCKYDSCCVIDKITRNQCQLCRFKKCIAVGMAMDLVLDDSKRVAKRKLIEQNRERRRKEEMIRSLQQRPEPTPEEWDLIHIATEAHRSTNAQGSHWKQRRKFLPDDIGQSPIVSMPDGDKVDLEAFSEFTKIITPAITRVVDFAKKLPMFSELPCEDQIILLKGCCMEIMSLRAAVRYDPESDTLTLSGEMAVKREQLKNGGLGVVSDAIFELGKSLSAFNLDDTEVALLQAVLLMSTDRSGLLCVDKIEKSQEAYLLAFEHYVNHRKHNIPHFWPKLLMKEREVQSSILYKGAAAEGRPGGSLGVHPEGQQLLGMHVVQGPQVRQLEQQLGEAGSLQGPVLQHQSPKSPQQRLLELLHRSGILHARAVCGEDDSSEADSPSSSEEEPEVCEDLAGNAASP
Chain of human Vitamin D Receptor (VDR), VDR (gene 7421) (P11473 whole entry, looked up, the tested form may be a part): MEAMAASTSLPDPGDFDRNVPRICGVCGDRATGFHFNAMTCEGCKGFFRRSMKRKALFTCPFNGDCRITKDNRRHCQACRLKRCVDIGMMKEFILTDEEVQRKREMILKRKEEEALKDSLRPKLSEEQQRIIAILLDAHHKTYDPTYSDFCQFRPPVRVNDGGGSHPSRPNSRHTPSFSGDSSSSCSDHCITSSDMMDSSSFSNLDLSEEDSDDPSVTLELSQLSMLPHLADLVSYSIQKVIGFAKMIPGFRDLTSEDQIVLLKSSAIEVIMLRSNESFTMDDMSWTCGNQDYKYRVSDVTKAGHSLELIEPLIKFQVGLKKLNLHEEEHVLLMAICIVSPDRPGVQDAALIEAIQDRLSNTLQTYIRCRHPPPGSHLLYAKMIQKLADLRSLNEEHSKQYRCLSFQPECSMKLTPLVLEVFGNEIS

CC1=C(C)S(=O)(=O)CCS1(=O)=O
active: [11] 39 µM
not listed: [19] | [20]
inactive: all other assays above

CC(=O)OCC(COC(C)=O)OC(C)=O
not listed: [11] | [17] | [20]
inactive: all other assays above

NC(=Nc1ccccc1)Nc1ccccc1
not listed: [1] | [11] | [12] | [17] | [19]
inactive: all other assays above

O=C(NS(=O)(=O)/C=C/c1cccs1)c1ccc(F)cc1Br
active: [10] 1.31 µM
not listed: [17] | [20]
inactive: all other assays above

C/C=C/c1ccc(OC)cc1
not listed: [1] | [17] | [19]
inactive: all other assays above

CCCCCCCCCCCCCCCCO
not listed: [11] | [19] | [20]
inactive: all other assays above

CC(COCC(C)OC(=O)c1ccccc1)OC(=O)c1ccccc1 (configuration not stated)
not listed: [11] | [17] | [20]
inactive: all other assays above

CCCCCCCCCCCCCCOS(=O)(=O)O
active: [3] 28.1 µM | [10] 31.8 µM | [14] 21.2 µM | [15] 33.8 µM | [18] 20 µM
not listed: [1] | [19]
inactive: all other assays above
